Assay outcomes (PubChem BioAssay)
The entries come from a sample that favours hits as a whole.
LASV entry inh: blocks Lassa virus binding to or entry into cells | 300,000 tested, 1.2% active | AID 540256 | Potency, µM (titrated, usually from 37.9 µM), for the others: at the top dose activity change, negative = inhibition, most hits filed as inhibitors | Lassa virus pseudotype entry inhibition, cell reporter; calls by dose curve; tested in HEK293 cells; also: potency is read from the fitted curve at half-maximal effect; % is scaled to controls: 0 for no effect and ±100 for the full control effect; nearly all actives have a fitted effect of over 50% in size
Shiga inhibitor: Shiga toxin inhibition; inhibition, % at 38.7 µM; Vero cells, Shiga toxin protein synthesis inhibition reporter; 290,000 tested, 9.2% active; in the data active = inhibition mostly above about 28%, no sharp cut-off; inactive = mostly below about 43%; also: 0% is about no effect
MARV entry inh: inhibitors of Marburg virus binding or cell entry. AID 540276. 300,000 tested, 1.8% active. Marburg virus pseudotyped entry inhibition, cell reporter. Potency, µM (top dose mostly 37.8 µM), for the others: top-dose activity change, negative = inhibition, actives largely listed as inhibitors; calls by dose curve; tested in HEK293 cells; also: potency is read from the fitted curve at half-maximal effect; % is scaled to controls: 0 for no effect and ±100 for the full control effect
Cycloheximide cs: counter-screen for Shiga toxin inhibitors: cycloheximide protein synthesis inhibition | AID 2314 | max response, % | cell reporter, cycloheximide protein synthesis inhibition counterscreen | 300,000 tested, 12% active; in the data active = max response mostly above about 13%, no sharp cut-off; inactive = mostly below about 14%; also: read at 38.3 µM for the half of the compounds with a filed dose; 0% is about no effect
VACV mCherry inh: inhibitors of vaccinia virus infection (mCherry reporter signal) | AID 720579 | Vaccinia virus mCherry reporter infection, fluorescence | Potency, µM (titrated, usually from 36.5 µM), without a hit: top-dose activity change, negative = inhibition, most hits filed as inhibitors | 310,000 tested, 0.63% active; calls by dose curve; tested in A549 cells; also: potency is read from the fitted curve at half-maximal effect; % is scaled to controls: 0 for no effect and ±100 for the full control effect; nearly all actives have a fitted effect of over 35% in size
VACV Venus inh: vaccinia inhibition (Venus reporter) | Vaccinia virus Venus reporter expression, fluorescence | Potency, µM (top dose mostly 36.5 µM), without a hit: at the highest dose activity change, negative = inhibition, most hits filed as inhibitors | 330,000 tested, 0.46% active | AID 720580; calls by dose curve; tested in A549 cells; also: potency is read from the fitted curve at half-maximal effect; % is scaled to controls: 0 for no effect and ±100 for the full control effect; nearly all actives have a fitted effect of over 30% in size
The depositor's hits bear a star; i = inactive; ? = inconclusive; · = no result given; + = active, no number; [ ] = another dose, or the depositor's remark.

SMILES	LASV entry inh	Shiga inhibitor	MARV entry inh	Cycloheximide cs	VACV mCherry inh	VACV Venus inh
O=C(O)c1cccc(Nc2nc(N3CCOCC3)nc(N3CCOCC3)n2)c1	13%	-9	30%	-3	i	-12%
CCOC(=O)C1(Cc2cccc(OC)c2)CCCN(C(=O)c2ccccc2C)C1 (configuration not stated)	16%	116*	-15%[46.1 µM]	59*	-3%	-3%
COc1ccc(-c2ccc(S(=O)(=O)n3nc(OC(=O)c4cccs4)cc3N)cc2)cc1	·	-16	·	2	i	?
S=C(NCc1cccs1)Nc1ccccc1Cl	-2%	44*	0%	24*	-26%	-18%
CCOC(=O)CNC(=O)CSc1nc(-c2ccc(C)cc2)ns1	?	48*	?	24	-1%	-20%
O=C(N/N=C/c1ccoc1)c1ccc(Br)cc1	·	36*	·	36*	·	·
COc1cccc(NC(=O)c2ccn(C)n2)c1	?	72*	2%	41*	·	·
COC(=O)c1ccc(NC(=O)CN(c2ccc3c(c2)OCO3)S(C)(=O)=O)cc1	16%	19	?	8	-10%	-11%
C/C(=N\NC(=O)c1ccc(C)cc1C)c1ccc(-n2ccnc2)cc1	?	35	4%	27*	i	-17%
Cc1nn2c(COc3ccc(NC(=O)C(C)C)cc3)nnc2c2ccccc12	?	12	-1%	6	-4%	-18%
COc1ccc(-c2nc3c4c(ncn3n2)-c2ccccc2CC42CCCC2)cc1	0%	-3	10%	-2	-4%	-3%
Cc1cc(C)nc(N/N=C/c2sccc2C)n1	1%	77*	?	26*	-12%	-12%
COc1ccc(S(=O)(=O)NCCc2sc(-c3cccnc3)nc2C)c(F)c1	-22%[46.1 µM]	·	·	·	-2%	5%
Cc1ccc(N2C(=O)C(CC(=O)Nc3cccc(F)c3)N(C3CC3)C2=O)cc1 (configuration not stated)	·	5	·	18*	-20%	-17%
N#Cc1c(-c2ccc(Cl)cc2)ccnc1N1CCOCC1	-12%[46.1 µM]	46*	?	26*	i	-27%
Cc1cccc(-c2cccc(C(=O)N3CCc4c(cnc(C)c4CNC(=O)c4cncs4)C3)c2)c1	·	·	·	·	-20%	-10%
O=C(CN1C(=O)CC(c2ccccc2)=Nc2ccccc21)NCc1ccccc1	?	16	?	-2	·	5%
Cc1ccc(C(=O)NCCC2=CCCCC2)cc1S(=O)(=O)N1CCCCC1	7.9µM*	·	?	·	?	-26%
CCCc1cc2c(=O)c(-c3ccc4c(c3)OCCO4)coc2cc1OS(C)(=O)=O	?	45*	?	56*	10µM*	?
CCOc1ccc2nc(N3CCCC(C(=O)Nc4ccc(CC)cc4)C3)sc2c1 (configuration not stated)	·	·	?	·	-17%	-25%
O=[N+]([O-])c1nc2ccccc2[nH]1	22%	·	?	·	i	1%
CC1=C(C(=O)Nc2ccccc2)C(c2ccc(Br)cc2)n2nc(CCCO)nc2N1 (configuration not stated)	-16%[46.1 µM]	·	1%[46.1 µM]	·	9%	26%
CCCCOC(=O)c1ccc(NC(=O)/C=C/c2cccs2)cc1	?	53*	-24%	41*	i	-1%
c1cncc(-c2nnc(SCc3nc4ccccc4[nH]3)o2)c1	-2%	22	3%	12	-14%	-3%
CC1(C(=O)NCc2ccccc2)CCC(=O)N1C1CC1 (configuration not stated)	·	·	·	·	5%	-4%
SMILES	LASV entry inh	Shiga inhibitor	MARV entry inh	Cycloheximide cs	VACV mCherry inh	VACV Venus inh
O=C(Nc1cc2c(cc1Cl)OCCCO2)c1ccc(F)cc1	0%	114*	4%	89*	-4%	-13%
COc1cc2c(C#N)c(N3CCN(c4ccccc4OC)CC3)nc(N)c2c(N)n1	11µM*	17	?	25	·	?
O=C(Cn1ncc2c3ccccc3n(Cc3ccc(Cl)cc3)c2c1=O)N1CCCCCC1	?	·	13%[46.1 µM]	·	-10%	-14%
CC(C)C(=O)N1CCN(c2ccc(NC(=O)c3ccc([N+](=O)[O-])o3)cc2Cl)CC1	?	-39	?	-13	?	?
COc1ccc2[nH]c(=O)c(CNc3cc(C)ccc3C)cc2c1	?	43*	?	14*	-6%	-14%
NNC(=S)Nc1ccccc1Cl	-3%[46.1 µM]	86*	-22%[46.1 µM]	43*	?	-9%
CCCCN=C(C)c1c(O)c2ccccc2oc1=O	0%	65	?	32*	-2%	-10%
Cn1ccnc1-c1nc2ccccc2[nH]c1=O	1%	-3	4%	-2	i	-6%
O=C(Cc1ccc([N+](=O)[O-])cc1)NCc1cccnc1	4%	-4	-4%	0	i	-13%
CS(=O)(=O)c1ccc2nc(NC(=O)CN3C(=O)NC4(CCCC4)C3=O)sc2c1	-5%	-10	-7%	5	i	-1%
O=c1cc(CSc2nnc(COc3ccccc3)o2)c2ccccc2[nH]1	23µM*	-7	?	6	·	·
CC(C)C(=O)Nc1sc2c(c1C(N)=O)CCN(Cc1ccccc1)C2	·	-2	·	-1	?	-21%
Cc1cccc(N2CCN(S(=O)(=O)c3ccc4c(c3)CCCN4C(=O)C3CCC3)CC2)c1C	6.3µM*	-5	·	-6	-19%	-22%
CSCC[C@H](NC(=O)[C@H](CCCNC(=N)N)NC(=O)[C@H](Cc1ccc(O)cc1)NC(=O)[C@@H]1CCCN1C(=O)CNC(=O)[C@H](CCC(=O)O)NC(=O)[C@H](CC(=O)O)NC(=O)[C@H](CCCCN)NC(=O)[C@H](CCCCN)NC(=O)[C@H](CCC(=O)O)NC(=O)[C@H](C)N)C(=O)N[C@@H](CCC(=O)O)C(=O)N[C@@H](Cc1cnc[nH]1)C(=O)N[C@@H](Cc1ccccc1)C(=O)N[C@@H](CCCNC(=N)N)C(=O)N[C@@H](Cc1c[nH]c2ccccc12)C(=O)NCC(=O)N[C@@H](CO)C(=O)N1CCC[C@H]1C(=O)N1CCC[C@H]1C(=O)N[C@@H](CCCCN)C(=O)N[C@@H](CC(=O)O)C(=O)O	·	-12	·	1	·	·
COc1ccc(C(=O)N/N=C/c2ccccc2OC(=O)c2ccccc2)cc1	?	41*	13µM*	33*	2µM*	?
Cc1c(/C=C/C(=O)c2ccccc2)cnn1C	7%	180*	?	53*	-9%	?
O=C(CSc1nc2ccccc2o1)Nc1ccccc1	7%	30	18%	8.5*	·	·
Cn1ccc(C(=O)Nc2ccc(Br)cc2Br)n1	?	167*	?	104*	-18%	-17%
O=C(N/N=C/c1ccoc1)c1ccc(Cl)cc1	·	-14	·	-3	·	·
Cc1cc(C(=O)CSc2nncs2)c(C)n1-c1ccc2c(c1)OCO2	8%	62*	16%	26*	-7%	-22%
COc1ccc(/C=C2/N=C3CCCCCN3C2=O)cc1OC	6%	11*	16%	12	-15%	-15%
Fc1ccc(-n2cc(-c3ccccc3)c3c(=S)nc[nH]c32)cc1	5µM*	-2	?	-2	-5%	-14%
Cc1cc(-c2ccnc(-n3ncc(C(=O)NCC4CCCN(C)C4)c3C3CC3)n2)c(C)s1 (configuration not stated)	·	·	·	·	-6%	-2%
Cc1cc(C)n(-c2ccc(C(=O)N3CCc4ccccc43)cc2)n1	18%	63*	-17%	18*	·	·
Cc1ccc(CNC(=O)CN2N=C(c3ccc(C)cc3)CCC2=O)cc1	-2%[46.1 µM]	·	·	·	-8%	-8%
CC(C)(C)c1ccc(OCc2ccc(C(=O)NCc3cccnc3)o2)cc1	·	176*	·	45*	·	·
